What is called AC50 is the concentration giving half of the maximal activity seen.

Calls of active or inactive are those of the source. The calls were made as follows: active = hit-call score of the fitted dose curve at least 0.9, where 1 is the maximum; inactive = score below 0.9.

The text below walks through data of PubChem BioAssay (EPA / NIEHS).

The test deals with TTR (gene 7276). Briefly: CCTE_GLTED_hTTR_0.125uM: CCTE's human Transthyretin (hTTR) Inhibition Assay, with 0.125uM TTR, Great Lakes Toxicology and Ecology Division (GLTED) Lab (AID 2284431).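 Also: hits lower the fluorescence signal relative to DMSO baseline.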 A digest of the protocol: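 Probe-displacement format: chemicals competing for the T4 site release ANSA from 0.125uM TTR during a 2 h incubation, measured by fluorescence at 380 excitation and 475 emission.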
Take `CCC(C)c1ccccc1O` (stereo not drawn): the AC50 is 22.4 µM (active).

Consider `CCCCCCCCCCCC(=O)O`, for which the AC50 was 3.05 µM (active).

On to `CCCCc1ccc2ccccc2c1S(=O)(=O)O`, for which the AC50 is 0.712 µM (active).

In the case of `CCCCCCc1ccc(N)cc1`, the AC50 is 9.58 µM (active).

On to `CCCCCCCCCC=CCC1CC(=O)OC1=O` (stereo not drawn), for which the AC50 was 7.87 µM (active).

With `COc1cc([N+](=O)[O-])ccc1N`, the AC50 was 14.9 µM (active).

In the case of `O=C(c1ccccc1)c1ccccc1`, the AC50 is 21.3 µM (active).

For the compound `Cc1[nH]nc2c1N=C(c1ccccc1Cl)c1cc([N+](=O)[O-])ccc1N2`, the AC50 is 0.771 µM (active).
